Source: PubChem BioAssay (EPA / NIEHS)
Values joined by “and” are separate entries in the source; they are usually repeats but may differ in a detail not shown here. Equal values may be shown once. Some compounds were tested as several samples or in several runs, with calls that do not always agree. Active and inactive are the calls of the source. The calls were made as follows: active = hit-call score of the fitted dose curve at least 0.9, where 1 is the maximum; inactive = score below 0.9.

Assays:
[1] = APR_HepG2_P-H2AX_72hr: Apredica 72-hour HepG2 Assay for H2AX Phosphorylation (AID 2282916); settings: imaging, actives raise or lower the signal;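 also: phospho-histone H2A.x immunostain intensity per cell marking DNA damage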
How it was run: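 Human hepatoma HepG2 cells are dosed across ten concentrations (0.39 to 200 uM, 0.5% v/v DMSO) and incubated 72 hr. Phospho-histone H2A.x is then detected by antibody staining alongside c-Jun and Hoechst, and quantified by automated fluorescence imaging.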

[2] = APR_HepG2_MitoMembPot_72hr: Apredica 72-hour HepG2 Assay for Mitochondrial Membrane Potential (AID 2282917); settings: imaging, actives raise or lower the signal
How it was run: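 Membrane potential read by MitoTracker Red CMXRos (250 nM, 30 min, pre-fixation) fluorescence imaging of HepG2 after 72 hr exposure. Ten concentrations, 0.39–200 uM, duplicate wells, 0.5% DMSO; fitted in both directions against DMSO baseline.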

[3] = APR_HepG2_MitoticArrest_72hr: Apredica 72-hour HepG2 Assay for Mitotic Arrest (AID 2282918); settings: high-content imaging, actives raise or lower the signal
How it was run: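 Read-out is phospho-histone H3 immunofluorescence with Hoechst nuclear segmentation, imaged at 20x. Human HepG2 liver cells received ten concentrations (0.39–200 uM, final DMSO 0.5% v/v) for 72 hr before fixation. Gain or loss of signal was fitted relative to DMSO.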

[4] = APR_HepG2_MicrotubuleCSK_72hr: Apredica 72-hour HepG2 Assay for Microtubule CSK Stabilty (AID 2282919); settings: HepG2 microtubule cytoskeleton, high-content imaging, actives raise or lower the signal
How it was run: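 High-content imaging of alpha-tubulin staining in fixed HepG2 cells after 72 hr treatment with ten concentrations from 0.39 to 200 uM (0.5% DMSO). Fitting was bidirectional against DMSO; taxol served as positive control.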

[5] = APR_HepG2_P-H2AX_24hr: Apredica 24-hour HepG2 Assay for H2AX Phosphorylation (AID 2282920); settings: high-content imaging, actives raise or lower the signal
How it was run: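 HepG2, 24 hr, cpd 0.39–200 uM (10 conc, duplicate), DMSO 0.5% v/v final. Fix 3.7% formaldehyde, Triton X-100 permeabilize, anti-phospho-H2A.x 1:200 + Hoechst 2 ug/mL. Imaged, bidirectional fit vs DMSO.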

[6] = APR_HepG2_StressKinase_72hr: Apredica 72-hour HepG2 Assay for Stress Kinase (AID 2282921); settings: HepG2 stress kinase (phospho-c-Jun) imaging, actives raise or lower the signal
How it was run: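 After a 72 h compound treatment spanning 0.39 to 200 uM, formaldehyde-fixed cells are labelled for phosphorylated c-Jun and nuclei, imaged by automated fluorescence microscopy, and activity is fitted in both directions relative to DMSO controls.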

[7] = APR_HepG2_StressKinase_24hr: Apredica 24-hour HepG2 Assay for Stress Kinase (AID 2282922); settings: HepG2 stress kinase (phospho-c-Jun) imaging, actives raise or lower the signal
How it was run: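 High-content imaging of phospho-c-Jun immunofluorescence in fixed, permeabilized HepG2 cells after 24 h dosing. Ten concentrations, 0.39 to 200 uM, run in duplicate at 0.5% v/v DMSO; gain or loss of signal versus DMSO.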

[8] = APR_HepG2_p53Act_72hr: Apredica 72-hour HepG2 Assay for p53 Activation (AID 2282923); settings: high-content imaging, actives raise or lower the signal;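 also: average cellular p53 protein immunofluorescence intensity in HepG2 cells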
How it was run: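 Imaging-based endpoint: after 72 hr compound exposure (up to 200 uM, 0.5% DMSO), fixed and permeabilized monolayers were labelled with anti-p53 antibody and imaged; signal change in either direction was fitted relative to DMSO controls.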

[9] = APR_HepG2_MitoMass_72hr: Apredica 72-hour HepG2 Assay for Mitochondrial Mass (AID 2282924); settings: high-content imaging, actives raise or lower the signal;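 also: MitoTracker Red CMXRos stain intensity per cell imaged as mitochondrial mass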
How it was run: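 Readout is imaged MitoTracker Red (250 nM, 30 min, pre-fixation) signal, fitted bidirectionally against DMSO baseline. Human HepG2 liver cells received compound 0.39–200 uM in duplicate for 72 hr, final DMSO 0.5%.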

[10] = ATG_CRE_CIS: Attagene CIS-FACTORIAL HepG2 Assay for human cAMP Responsive Element (CRE) binding protein 3 (AID 2282926); settings: HepG2 CRE cis-reporter, Attagene multiplexed mRNA; actives raise or lower the signal
How it was run: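 Assay format: transient reporter transfection of HepG2, 24 h treatment, total RNA isolation with DNase I step. Reporter abundance read by fluorescence after PCR and capillary separation; DMSO-normalised gain or loss fitting.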

[11] = biological target: CCAAT/enhancer-binding protein beta (Homo sapiens) (UniProt P17676); assay: ATG_C_EBP_CIS: Attagene CIS-FACTORIAL HepG2 Assay for human CCAAT/Enhancer Binding Protein (C/EBP) beta (AID 2282927); settings: HepG2 Attagene cis-factorial transcription factor reporter; actives raise or lower the signal
How it was run: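 Endogenous transcription factor activity in human liver HepG2 cells is inferred from induction of a CEBPB-linked reporter mRNA. Exposure lasts 24 h; activity is fitted in both directions relative to DMSO.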

[12] = ATG_CMV_CIS: Attagene CIS-FACTORIAL HepG2 Assay for human CMV (Internal Marker) (AID 2282928); settings: HepG2 CMV promoter reporter, transcription factor profiling; actives raise or lower the signal;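 also: endpoint acts as a background internal control marker rather than a target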
How it was run: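 Bidirectional fits against DMSO are applied to reporter mRNA, read by RT-PCR with capillary electrophoresis, from HepG2 cells exposed 24 h. The endpoint serves as an internal CMV background marker within the cis-factorial reporter panel.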

[13] = ATG_DR4_LXR_CIS: Attagene CIS-FACTORIAL HepG2 Assay for human Liver X Receptor (LXR), DR4 submotif (AID 2282929); settings: HepG2 Attagene DR4 cis-reporter, mRNA transcription; actives raise or lower the signal
How it was run: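 Fluorescence intensity of labelled reporter cDNA fragments, separated by capillary electrophoresis, gives the signal. HepG2 cells bearing cis-regulated reporter constructs were treated 24 h; activity fitted bidirectionally relative to DMSO negative control.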

[14] = biological target: Aryl hydrocarbon receptor (Homo sapiens) (UniProt P35869); assay: ATG_Ahr_CIS: Attagene CIS-FACTORIAL HepG2 Assay for human Aryl Hydrocarbon Receptor (Ahr) (AID 2282930); settings: HepG2 AhR cis-factorial reporter transcription; actives raise or lower the signal
How it was run: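 Transient MRTU transfection of HepG2 → 24 h compound exposure → total RNA, oligo(dT) RT → PCR, 6-FAM extension, HpaI cut → CE fluorescence. DMSO = baseline; bidirectional curve fit.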

[15] = ATG_AP_1_CIS: Attagene CIS-FACTORIAL HepG2 Assay for human Activator Protein 1 (AP-1) (AID 2282931); settings: HepG2 Attagene cis-factorial AP-1 reporter mRNA; actives raise or lower the signal
How it was run: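 Multiplexed HepG2 reporter assay, 24 h dosing. mRNA induction detected by RT-PCR plus capillary electrophoresis. Activity fitted in both directions against DMSO.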

[16] = ATG_AP_2_CIS: Attagene CIS-FACTORIAL HepG2 Assay for human Activator Protein 2 (AP-2) (AID 2282932); settings: HepG2 AP-2 cis-reporter, Attagene transcription factor profiling; actives raise or lower the signal
How it was run: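 Endogenous transcription factor activity is reported through transfected multiplex reporter constructs in HepG2, after 24 h of compound exposure. Transcripts were quantified by RT-PCR and capillary electrophoresis of fluorescent fragments. Bidirectional fit against DMSO.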

[17] = ATG_BRE_CIS: Attagene CIS-FACTORIAL HepG2 Assay for human Bone Morphogenetic Protein (BMP) Response Element (BRE) (AID 2282933); settings: HepG2 BMP response element reporter, Attagene transcription factor profiling; actives raise or lower the signal
How it was run: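 Fluorescence-labelled reporter cDNA fragments, separated by capillary electrophoresis, gave the signal for this component of a 52-readout multiplex. HepG2 cells were transfected, exposed to chemicals for 24 h, and compared with DMSO using bidirectional fitting.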

[18] = biological target: Retinoic acid receptor alpha (Homo sapiens) (UniProt P10276); assay: ATG_DR5_RAR_CIS: Attagene CIS-FACTORIAL HepG2 Assay for human Retinoic Acid Receptor Alpha (RARE), DR5 submotif (AID 2282934); settings: HepG2 Attagene cis-factorial RARE DR5 reporter, mRNA; actives raise or lower the signal
How it was run: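 Transient MRTU transfection of HepG2; 24 h compound treatment; TriZol RNA, oligo(dT) RT, PCR, FAM labelling, capillary electrophoresis. Bidirectional fit vs DMSO. Endogenous TF activity at DR5 RARE.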

Sequence of Retinoic acid receptor alpha (Homo sapiens) (P10276 whole entry, looked up): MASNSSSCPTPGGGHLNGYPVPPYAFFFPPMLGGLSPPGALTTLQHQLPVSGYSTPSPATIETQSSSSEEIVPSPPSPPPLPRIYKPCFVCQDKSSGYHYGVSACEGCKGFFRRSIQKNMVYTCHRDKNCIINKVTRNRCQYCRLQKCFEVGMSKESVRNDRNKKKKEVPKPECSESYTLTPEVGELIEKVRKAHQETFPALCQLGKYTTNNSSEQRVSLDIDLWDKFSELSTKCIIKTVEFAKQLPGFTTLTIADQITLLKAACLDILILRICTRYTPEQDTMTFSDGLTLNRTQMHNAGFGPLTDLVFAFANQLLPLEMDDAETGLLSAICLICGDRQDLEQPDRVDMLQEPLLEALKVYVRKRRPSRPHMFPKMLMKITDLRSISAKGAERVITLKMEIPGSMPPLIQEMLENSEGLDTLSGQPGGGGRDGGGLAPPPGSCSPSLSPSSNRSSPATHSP
Sequence of Aryl hydrocarbon receptor (Homo sapiens) (P35869 whole entry, looked up): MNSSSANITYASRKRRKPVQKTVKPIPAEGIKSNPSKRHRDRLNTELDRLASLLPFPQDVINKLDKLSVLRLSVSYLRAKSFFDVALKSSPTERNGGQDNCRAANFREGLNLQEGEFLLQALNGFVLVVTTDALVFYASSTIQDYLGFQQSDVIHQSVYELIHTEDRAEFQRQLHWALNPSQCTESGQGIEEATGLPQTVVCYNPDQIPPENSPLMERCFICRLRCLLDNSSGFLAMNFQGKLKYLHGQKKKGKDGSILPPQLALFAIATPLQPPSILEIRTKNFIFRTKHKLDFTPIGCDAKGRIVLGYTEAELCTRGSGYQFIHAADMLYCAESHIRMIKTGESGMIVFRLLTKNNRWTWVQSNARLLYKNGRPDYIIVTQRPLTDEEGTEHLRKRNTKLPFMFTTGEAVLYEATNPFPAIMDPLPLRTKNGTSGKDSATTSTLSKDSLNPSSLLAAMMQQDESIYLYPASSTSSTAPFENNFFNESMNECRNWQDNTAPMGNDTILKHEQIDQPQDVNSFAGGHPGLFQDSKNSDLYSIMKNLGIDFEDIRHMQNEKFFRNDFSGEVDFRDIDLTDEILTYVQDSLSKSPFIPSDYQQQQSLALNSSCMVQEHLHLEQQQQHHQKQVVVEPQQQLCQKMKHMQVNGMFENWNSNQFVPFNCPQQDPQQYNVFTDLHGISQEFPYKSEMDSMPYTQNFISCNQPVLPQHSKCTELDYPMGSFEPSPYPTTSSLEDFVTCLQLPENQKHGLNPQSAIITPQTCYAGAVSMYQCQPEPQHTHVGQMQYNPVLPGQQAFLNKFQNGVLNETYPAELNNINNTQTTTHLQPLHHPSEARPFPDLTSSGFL
Sequence of CCAAT/enhancer-binding protein beta (Homo sapiens) (P17676 whole entry, looked up): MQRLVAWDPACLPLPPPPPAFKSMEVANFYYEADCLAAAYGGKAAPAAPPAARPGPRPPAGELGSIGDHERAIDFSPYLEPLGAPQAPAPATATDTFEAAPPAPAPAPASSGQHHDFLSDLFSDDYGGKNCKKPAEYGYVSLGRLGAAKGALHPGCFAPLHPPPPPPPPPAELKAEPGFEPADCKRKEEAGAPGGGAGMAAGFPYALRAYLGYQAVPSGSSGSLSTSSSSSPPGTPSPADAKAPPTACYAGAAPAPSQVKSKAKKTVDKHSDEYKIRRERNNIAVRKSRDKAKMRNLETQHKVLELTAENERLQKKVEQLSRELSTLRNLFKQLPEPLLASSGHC

SMILES	outcome [1]	outcome [2]	outcome [3]	outcome [4]	outcome [5]	outcome [6]	outcome [7]	outcome [8]	outcome [9]	outcome [10]	outcome [11]	outcome [12]	outcome [13]	outcome [14]	outcome [15]	outcome [16]	outcome [17]	outcome [18]	AC50 [11]	AC50 [14]
COCC(C)O (stereo not drawn)	inactive	inactive	inactive	inactive	inactive	inactive	inactive	inactive	inactive	inactive	inactive	inactive	inactive	inactive	inactive	inactive	inactive	–	–	–
CC(O)C(=O)O (stereo not drawn)	–	–	–	–	–	–	–	–	–	inactive	inactive	inactive	–	inactive	–	inactive	inactive	inactive	–	–
O=c1c(-c2ccc(O)cc2)coc2cc(O)ccc12	inactive	inactive	inactive	inactive	inactive	inactive	inactive	inactive	inactive	inactive	inactive	–	inactive	inactive	inactive	inactive	inactive	inactive	100 µM (active) and 75.6 µM (active)	69.7 µM (active)
